Out of some 1,300 compounds screened, about 460 (35%) were called active. Roughly 39% stayed inconclusive and do not appear here. Calls come from the whole dose curve; as a rule, active = well fitted inhibition curve with a large enough effect; inconclusive = small, poorly fitted or top-dose-only effect; inactive = flat fitted curve, though single readings scatter. The list shows a part of the results. More than one record can exist for a structure, and the calls need not agree.
Each compound was assayed against Protein phosphatase EYA2 (Homo sapiens) (UniProt O00167) (assay: qHTS for Inhibitors of the Phosphatase Activity of Eya2: Confirmatory Assay for Cherry-picked Compounds). Settings: purified EYA2 phosphatase activity, qHTS confirmation; series mostly up to 46.1 µM; activity change, negative = inhibition: at the top concentration.
From the text: The Eya protein family is an essential co-activator of the Six1 transcription factor. Six1 is a developmental gene that is abnormally re-expressed in a large percentage of breast cancers. This over-expression plays a causal role in the initiation and metastatic development of breast cancers. The Eya family of protein is also found to contain a unique HAD phosphatase domain with protein tyrosine phosphatase activity which can potentially play a role in Six1-mediated breast tumorigenesis. Recently, Eya2 is found to dephosphorylate the histone variant H2AX and direct cells towards DNA repair instead of apoptosis in the event of DNA damage.
A 1536 well format, fluorescence based qHTS assay was developed and used to target the phosphatase activity of Eya2 (AID 488837). Inhibitors found against Eya2 could serve as potential therapeutic tools to inhibit Six1-mediated breast tumorigenesis and to increase the efficiency of radiation and certain chemo therapy. This assay assessed the activity of the primary screen cherry-picked compounds against Eya2. Inhibition is the desired outcome for this assay.
NIH Chemical Genomics Center [NCGC]
NIH Molecular Libraries Probe Centers Network [MLPCN]
Assay Submitter (PI): Rui Zhao, University of Colorado Denver
Eya2 enzyme and 3-O-methyl-fluorescein phosphate (OMFP) substrate working solutions were reconstituted in the buffer reagent consist of 50 mM HEPES pH 7.5, 50 mM NaCl, […], 0.05% BSA and 1 mM DTT. One and a half microliter of 0.2 uM Eya2 working solution was dispensed in a 1536 well Greiner plate (black, medium bind). Twenty-three nanoliter of test compounds and control compound EGTA was transferred to the assay plate using the Kalypsys robotic system equipped with a 1536 pin head. The plate was incubated at room temperature for 10 minutes. One and a half microliter of the 50 uM the OMFP substrate was then dispensed to the assay plate and incubated at room temperature for additional 10 min. The fluorescence signal was read using the PerkinElmer ViewLux plate reader using a 485 nm excitation and 525 nm emission filters. The data was normalized to the positive control for maximum inhibition and DMSO treated wells as negative control.
Note: nearly all actives have a fitted effect of over 65% in size.
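Throughout, for activity change, negative = inhibition: 0% = DMSO wells and -100% = EGTA control giving full inhibition.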

Protein phosphatase EYA2 (Homo sapiens), sequence (O00167 whole entry, looked up, the tested form may be a part): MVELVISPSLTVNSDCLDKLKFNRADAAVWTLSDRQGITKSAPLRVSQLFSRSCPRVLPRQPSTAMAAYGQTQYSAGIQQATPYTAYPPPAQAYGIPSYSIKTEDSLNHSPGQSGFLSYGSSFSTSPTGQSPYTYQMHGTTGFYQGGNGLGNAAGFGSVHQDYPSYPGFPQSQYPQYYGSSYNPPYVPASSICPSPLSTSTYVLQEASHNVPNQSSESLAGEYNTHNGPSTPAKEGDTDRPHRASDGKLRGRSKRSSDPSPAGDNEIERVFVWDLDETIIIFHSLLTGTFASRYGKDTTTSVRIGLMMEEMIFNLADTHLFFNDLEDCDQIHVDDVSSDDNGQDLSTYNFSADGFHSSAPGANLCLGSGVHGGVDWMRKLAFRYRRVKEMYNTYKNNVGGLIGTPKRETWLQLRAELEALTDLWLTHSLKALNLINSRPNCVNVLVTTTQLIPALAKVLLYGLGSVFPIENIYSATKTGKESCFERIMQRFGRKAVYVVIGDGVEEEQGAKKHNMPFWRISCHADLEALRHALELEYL

Compound | Potency | activity change, negative = inhibition
COC(=O)C1=C(c2cccc(OCc3ccccc3)c2)C[C@@H]2CC[C@H]1N2C(=O)NCCCc1ccccc1 | – | -16.1% (inactive)
CN(C)c1ccc(C=C2C=CC=C2)cc1 | 19 µM (active) and inactive | –
O=[N+]([O-])c1cc(C(F)(F)F)c(Cl)c([N+](=O)[O-])c1Nc1ncc(C(F)(F)F)cc1Cl | 21.3 µM (active) | –
Cc1nc2ccccc2c(=O)n1-c1ccc(Cl)cc1[N+](=O)[O-] | – | -9.84% (inactive)
COc1ccc(-c2cc(=NCCC(=O)O)c3cc(C)ccc3o2)cc1 | 16.9 µM (active) | –
C[C@H]1CCC[C@H](O)CCCCCc2cc(O)cc(O)c2C(=O)O1 | – | -21.4% (inactive)
CC(N)[C@H](O)c1ccc(O)c(O)c1 (stereo not given in full) | – | -20.7% (inactive)
O=C(O)c1cc[c]([Sb](=[O])([OH])[OH])cc1[N+](=O)[O-] | 2.69 µM (active) | –
CCOC(=O)CCCc1cc[c]([Sb](=[O])([OH])[OH])cc1 | 2.13 µM (active) | –
CN(C)c1ccc(N=Nc2ccccc2)cc1 | 5.36 µM (active) | –
C=C1C(=O)O[C@@H]2C[C@@H](C)[C@@H]3C=CC(=O)[C@@]3(C)[C@@H](OC(=O)CC(=O)O[C@H]3[C@@H]4C(=C)C(=O)O[C@@H]4C[C@@H](C)[C@@H]4C=CC(=O)[C@]43C)[C@H]12 | 10.7 µM (active) | –
Cc1c(N=Nc2c(O)[nH]c(=O)[nH]c2=O)c(=O)n(-c2ccccc2)n1C | 2.13 µM (active) | –
COC(=O)C1=C(c2ccc(F)cc2OCc2ccccc2)C[C@@H]2CC[C@H]1N2C(=O)NCc1ccc(N(C)C)cc1 | 8.49 µM (active) | –
Cc1ccc(N2C(=O)NC(=O)/C(=C/c3ccc(OC(=O)c4cccs4)cc3)C2=O)cc1 | 12 µM (active) | –
CN(C)S(=O)(=O)c1ccc(C(=O)NNc2nc(-c3ccccc3)c3cc(Br)ccc3n2)cc1 | 8.49 µM (active) | –
COc1ccccc1N1CCN(CCc2c[nH]c3cc4c(cc23)OCO4)CC1 | 19 µM (active) | –
N[C@@H](Cc1cc(I)c(O)c(I)c1)C(=O)O | 9.53 µM (active) | –
CNc1ccc2nc3ccccc3[n+](C)c2c1 | 16.9 µM (active) | –
NC(Cc1cc(O)c(O)cc1O)C(=O)O (stereo not given) | 2.39 µM (active) | –
O=C1NC(=O)N(c2ccc(Cl)cc2)C(=O)/C1=C\c1ccc(Sc2nc3ccccc3[nH]2)o1 | 13.5 µM (active) | –
CCOC(=O)c1cc2c(cn1)[C@@H](CCO)NC2 | – | -11.5% (inactive)
O=C(O)CCCOc1ccc(Cl)cc1Cl | – | -4.59% (inactive)
O=C(Cc1ccccc1)c1ccccn1 | 10.7 µM (active) | –
COC1C(O)C(C)OC(OC2C(Oc3cccc4c(O)c5c(=O)oc6ccc(C)c7c(=O)oc(c34)c5c67)OC(C)C(O)C2O)C1O (stereo not given) | – | -10.3% (inactive)
O=C1NC(=S)N(c2ccccc2)C(=O)/C1=C/c1ccco1 | 6.75 µM (active) | –
